Values joined by “and” are separate entries in the source; they are usually repeats but may differ in a detail not shown here. Equal values may be shown once. Results filed as inconclusive are left out. Where a structure was tested more than once in an assay, its records may differ in their call. Active and inactive are the calls of the source. Unless noted, calls follow the shape of the dose curve; as a rule, active = well fitted curve in the direction sought with a large enough effect in the repeat runs; inconclusive = weak or mixed curves; inactive = no such curve, though single readings can be large; an effect the other way counts as inactive or inconclusive.

Experiment [1] can be described thus: qHTS assay to identify small molecule antagonists of the glucocorticoid receptor (GR) signaling pathway - cell viability counter screen (AID 720693). Also: nearly all actives have a fitted effect of over 55% in size. Also: potency is read from the fitted curve at half-maximal effect. A general note: In qHTS, concentration-response curves come from the screen itself.
The nature of experiment [2]: qHTS assay for identifying genotoxic compounds that show differential cytotoxicity against isogenic chicken DT40 cell lines with known DNA damage response pathways - wild type cell line (AID 743012). Also: nearly all actives have a fitted effect of over 60% in size. Also: potency is read from the fitted curve at half-maximal effect. The gist of the method:
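Quantitative HTS on parental DT40 cells: 40 h compound treatment at 37 C/5% CO2, with viability then determined by CellTiter-Glo luminescence. Values serve as the DNA repair-proficient reference for differential cytotoxicity.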

A short description of experiment [3]: qHTS assay for identifying genotoxic compounds that show differential cytotoxicity against isogenic chicken DT40 cell lines with known DNA damage response pathways - Rev3 mutant cell line (AID 743014). Also: nearly all actives have a fitted effect of over 55% in size. Also: potency is read from the fitted curve at half-maximal effect.
Experiment [4] is described as follows: qHTS assay for identifying genotoxic compounds that show differential cytotoxicity against isogenic chicken DT40 cell lines with known DNA damage response pathways - Rad54/Ku70 mutant cell line (AID 743015). Also: nearly all actives have a fitted effect of over 60% in size. Also: potency is read from the fitted curve at half-maximal effect.
A short description of experiment [5]: qHTS assay to identify small molecule antagonists of the androgen receptor (AR) signaling pathway - cell viability counter screen (AID 743033; also: nearly all actives have a fitted effect of over 45% in size; also: potency is read from the fitted curve at half-maximal effect).
Experiment [6] is described as follows: qHTS assay to identify small molecule antagonists of the thyroid receptor (TR) signaling pathway - cell viability counter screen (AID 743064). Also: nearly all actives have a fitted effect of over 50% in size. Also: potency is read from the fitted curve at half-maximal effect. The gist of the method:
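Plate GH3.TRE-Luc cells; incubate 4 h at 37 °C; add compound, then T3 to 1 nM final; incubate 23.5 h; add CellTiter-Fluor; incubate 30 min at 37 °C, 5% CO2; read fluorescence.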

The subject of experiment [7] is thyroid hormone receptor (rat, GH3 cells). Briefly: qHTS assay to identify small molecule agonists of the thyroid receptor (TR) signaling pathway (AID 743066; calls by dose curve).
The target of experiment [8] is Estrogen receptor (Homo sapiens) (UniProt P03372). The experiment in a line: qHTS assay to identify small molecule antagonists of the estrogen receptor alpha (ER-alpha) signaling pathway (AID 743069; active = well fitted curve in the direction sought with a large enough effect in the signal ratio in the repeat runs, not every such curve was filed as active; the % refers to the signal ratio). The gist of the method: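 Reporter cells (ER-alpha-bla, HEK293 background) are conditioned overnight in stripped-serum medium (2% charcoal-stripped FBS). Compound and 17beta-estradiol exposure runs 18 hr at 37C, 5% CO2.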
Chain of Estrogen receptor (Homo sapiens) (P03372 whole entry, looked up): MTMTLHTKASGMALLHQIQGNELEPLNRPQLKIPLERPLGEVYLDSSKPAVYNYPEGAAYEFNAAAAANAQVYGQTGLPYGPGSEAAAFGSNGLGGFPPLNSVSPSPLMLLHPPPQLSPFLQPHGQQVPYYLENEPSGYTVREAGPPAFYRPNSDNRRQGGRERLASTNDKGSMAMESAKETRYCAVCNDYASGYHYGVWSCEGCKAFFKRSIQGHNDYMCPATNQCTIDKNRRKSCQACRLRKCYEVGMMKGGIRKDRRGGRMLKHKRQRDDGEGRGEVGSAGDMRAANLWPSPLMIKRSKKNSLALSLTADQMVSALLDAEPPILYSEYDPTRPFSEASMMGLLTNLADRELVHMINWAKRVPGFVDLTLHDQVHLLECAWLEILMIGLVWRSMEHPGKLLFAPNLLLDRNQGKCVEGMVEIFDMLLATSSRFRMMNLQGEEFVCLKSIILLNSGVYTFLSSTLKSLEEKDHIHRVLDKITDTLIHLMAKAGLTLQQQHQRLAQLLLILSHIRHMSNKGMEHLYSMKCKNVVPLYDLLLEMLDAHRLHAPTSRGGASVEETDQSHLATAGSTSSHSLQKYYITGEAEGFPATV

A short description of experiment [9]: qHTS assay to identify small molecule antagonists of the estrogen receptor alpha (ER-alpha) signaling pathway - cell viability counter screen (AID 743074; calls by dose curve;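 also: HEK293 cells carrying ER-alpha-UAS-bla reporter stimulated with 17beta-estradiol; nearly all actives have a fitted effect of over 45% in size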; also: potency is read from the fitted curve at half-maximal effect).
For experiment [10], the target named is Estrogen receptor (Homo sapiens) (UniProt P03372). Briefly: qHTS assay to identify small molecule agonists of the estrogen receptor alpha (ER-alpha) signaling pathway (AID 743075; calls by dose curve;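 also: HEK293 GripTite cells with ER-alpha and UAS-driven beta-lactamase reporter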).
Experiment [11] shares this target. Briefly: qHTS assay to identify small molecule agonists of the estrogen receptor alpha (ER-alpha) signaling pathway using the BG1 cell line (AID 743079). Also: nearly all actives have a fitted effect of over 20% in size.
Experiment [12] in a line: qHTS assay to identify small molecule antagonists of the estrogen receptor alpha (ER-alpha) signaling pathway using the BG1 cell line (AID 743080; calls by dose curve;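 also: BG1 cells stimulated with 17beta-estradiol alongside compound; nearly all actives have a fitted effect of over 25% in size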; also: potency is read from the fitted curve at half-maximal effect). The gist of the method:
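Luminescence from a 4×ERE-luciferase reporter in BG1-Luc-4E2 cells served as read-out. Cells, pre-cultured 5 days in stripped-serum phenol-red-free medium, were exposed to compound with 17beta-estradiol co-stimulation for 21.5 h at 37 C.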

Experiment [13] can be described thus: qHTS assay to identify small molecule antagonists of the estrogen receptor alpha (ER-alpha) signaling pathway using the BG1 cell line - cell viability counter screen (AID 743081).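 Also: compound given together with 17beta-estradiol as the ER stimulus; nearly all actives have a fitted effect of over 45% in size.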 Also: potency is read from the fitted curve at half-maximal effect.
Experiment [14] concerns the target Aromatase (Homo sapiens) (UniProt P11511). Briefly: qHTS assay to identify aromatase inhibitors (AID 743083). Also: nearly all actives have a fitted effect of over 55% in size. Also: potency is read from the fitted curve at half-maximal effect.
A short description of experiment [15]: qHTS assay to identify small molecule antagonists of the androgen receptor (AR) signaling pathway using the MDA cell line - cell viability counter screen (AID 743041; also: nearly all actives have a fitted effect of over 45% in size; also: potency is read from the fitted curve at half-maximal effect). The gist of the method: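 Same-well cytotoxicity was assessed by CellTiter-Fluor in MDA-kb2 AR-luc cells after 16 h of compound treatment under R1881 agonism.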
Experiment [16] can be described thus: qHTS assay to identify small molecule antagonists of the thyroid receptor (TR) signaling pathway (AID 743065). Also: nearly all actives have a fitted effect of over 55% in size. Also: potency is read from the fitted curve at half-maximal effect. The gist of the method: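 GH3.TRE-Luc rat pituitary cells (two TREs driving luciferase) were dosed with compound, then stimulated with 1 nM T3 (final) for 23.5 h at 37 C. ONE-Glo luminescence was the read-out, with CellTiter-Fluor fluorescence as the cytotoxicity counter-screen.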

Chain of Aromatase (Homo sapiens) (P11511 whole entry, looked up): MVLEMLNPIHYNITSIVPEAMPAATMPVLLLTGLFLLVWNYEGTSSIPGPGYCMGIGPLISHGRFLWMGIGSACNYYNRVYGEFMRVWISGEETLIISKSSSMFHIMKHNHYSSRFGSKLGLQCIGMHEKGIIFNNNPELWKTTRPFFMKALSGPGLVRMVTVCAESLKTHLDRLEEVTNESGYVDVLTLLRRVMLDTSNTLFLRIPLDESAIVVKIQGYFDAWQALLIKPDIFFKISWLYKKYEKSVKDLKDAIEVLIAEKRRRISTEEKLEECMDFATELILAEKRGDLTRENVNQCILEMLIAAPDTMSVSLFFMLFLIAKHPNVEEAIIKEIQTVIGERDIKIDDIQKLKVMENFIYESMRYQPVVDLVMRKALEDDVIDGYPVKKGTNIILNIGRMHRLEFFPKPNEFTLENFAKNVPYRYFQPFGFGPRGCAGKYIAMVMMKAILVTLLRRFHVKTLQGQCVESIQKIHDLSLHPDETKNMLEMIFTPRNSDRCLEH

On to `Cc1cc(C)cc(OP(=O)(Oc2cc(C)cc(C)c2)Oc2cc(C)cc(C)c2)c1`, for which the Potency entry in experiment [1], in [2], in [3], in experiment [4], in experiment [5] and in experiment [6] was “inactive” throughout. For the same compound, the Potency entry in [8], in experiment [9], in experiment [10], in [11], in [12] and in experiment [13] was “inactive” throughout. The Potency entry in [14] is “inactive”. For the same compound, in experiment [7], the result was inactive.
Regarding `CC(C)[C@H](C(=O)O[C@H](C#N)c1cccc(Oc2ccccc2)c1)c1ccc(Cl)cc1`, the Potency result in [1], in experiment [5], in experiment [15], in experiment [6], in experiment [9] and in experiment [13] was “inactive” each time. Further, in experiment [14], the Potency entry is “inactive”. Moreover, the Potency in [2] was 43.2 µM (active); in [3], 43.2 µM (active); in experiment [4], 30.6 µM (active). For the same compound, in experiment [7], the result was inactive.
On to `O=c1[nH]c2ccccc2n1C1CCN(CCCC(c2ccc(F)cc2)c2ccc(F)cc2)CC1`, for which the Potency in [1] is 5.49 µM (active); in [2], 5.31 µM (active) and 6.11 µM (active); in experiment [3] it was 10.6 µM (active) and 21.7 µM (active); in experiment [4], 8.41 µM (active) and 9.69 µM (active); in experiment [5] it was “inactive and 17.4 µM (active)”; in experiment [9] it was 26.8 µM (active) and 54.9 µM (active). Further, the Potency is 54.5 µM (active) in experiment [13]; “inactive and 30.6 µM (active)” in experiment [14]. Besides, the Potency entry in experiment [15] and in experiment [10] was “inactive” in each case.
Consider `CCN`, for which the Potency entry in [1], in experiment [2], in [3], in experiment [4], in [5] and in experiment [6] was “inactive” in each case. Besides, the Potency result in [9], in experiment [12], in experiment [13] and in experiment [14] was “inactive” throughout. Also, the compound was classed as inactive in experiment [7].
For `CC(=O)[O-].CC(=O)[O-].[Hg+2]`, the Potency in [1] was 6.16 µM (active); in experiment [2], 1.54 µM (active); in experiment [3], 1.54 µM (active); in experiment [4] it was 1.09 µM (active); in experiment [5], 11 µM (active); in experiment [15], 27.3 µM (active). Also, the Potency in [6] was 1.37 µM (active); in experiment [9] it was 49 µM (active); in experiment [13], 61.1 µM (active); in [14], 2.73 µM (active).
Regarding `CN(C)[C@@H]1C(=O)C(C(N)=O)=C(O)[C@@]2(O)C(=O)C3=C(O)c4c(O)ccc(Cl)c4[C@@](C)(O)[C@H]3C[C@@H]12`, the Potency result in experiment [1], in experiment [2], in experiment [5], in experiment [15], in experiment [6] and in experiment [16] was “inactive” each time. Besides, the Potency result in experiment [9], in experiment [13] and in experiment [14] was “inactive” in each case. Moreover, the Potency result is “inactive and 55.6 µM (active)” in [3]; “inactive and 62.4 µM (active)” in experiment [4]. Besides, in experiment [7], the call was inactive.
`N#CNC#N`: the Potency entry in [1], in experiment [2], in experiment [3], in [5], in experiment [15] and in experiment [16] was “inactive” throughout. Besides, the Potency entry in [13] and in [14] was “inactive” in each case. Also, in [4], the Potency was 61.8 µM (active). Besides, the result in experiment [7] was inactive.
On to `CCCCCCCCCC[N+](C)(C)CCCCCCCCCC`, for which the Potency in experiment [1] is 24.5 µM (active); in experiment [2], 668 nM (active) and 433 nM (active); in experiment [3] it was 841 nM (active) and 433 nM (active); in experiment [4], 1.06 µM (active) and 344 nM (active); in experiment [5], 16.9 µM (active) and 19.5 µM (active); in [6], 5.96 µM (active) and 12.2 µM (active). In addition, the Potency in experiment [16] was 5.96 µM (active) and 9.69 µM (active); in [9] it was 10.7 µM (active) and 38.9 µM (active); in experiment [12], 33.5 µM (active); in [14] it was 13.3 µM (active) and 24.3 µM (active). For the same compound, the Potency entry in experiment [10] and in [13] was “inactive” throughout.
On to `CC(C)CC(C)Nc1ccc(Nc2ccccc2)cc1` (stereo not drawn), for which the Potency in [1] is 48.2 µM (active); in [2], 26.8 µM (active); in experiment [3] it was 16.9 µM (active); in experiment [4], 15.1 µM (active); in [5], 21.5 µM (active); in experiment [6], 42.5 µM (active). The Potency was 30.1 µM (active) in experiment [16], 48.2 µM (active) in experiment [9], 53.5 µM (active) in experiment [13] and 53.5 µM (active) in experiment [14]. For the same compound, the result in [7] was inactive. Moreover, the Potency entry in experiment [10] is “inactive”.
As to `Cn1cc(C2=C(c3cn(C4CCN(Cc5ccccn5)CC4)c4ccccc34)C(=O)NC2=O)c2ccccc21`, the Potency entry in experiment [1], in experiment [2], in experiment [3], in experiment [4], in experiment [5] and in [6] was “inactive” throughout. In addition, the Potency result in experiment [16] and in experiment [9] was “inactive” each time. Besides, the outcome in [7] was inactive.
In the case of `CC(=O)OC1(c2ccccc2)CCN(CCc2ccccc2)CC1`, the Potency entry in [1], in [5], in [9], in experiment [13] and in [14] was “inactive” in each case. Moreover, the Potency in experiment [2] was 4.43 µM (active); in experiment [3], 4.43 µM (active); in experiment [4], 4.43 µM (active); in [6], 31.4 µM (active); in experiment [16], 55.8 µM (active). The outcome in experiment [7] was inactive.
For `C[C@@H]1O[C@@H](O[C@@H]2C=C3CC[C@@H]4[C@H](CC[C@]5(C)[C@@H](c6ccc(=O)oc6)CC[C@]45O)[C@@]3(C)CC2)[C@H](O)[C@H](O)[C@H]1O`, the Potency in experiment [1] was 0.091 µM (active); in experiment [2], 0.127 µM (active); in experiment [3], 0.101 µM (active); in [4], 0.127 µM (active); in experiment [5] it was 0.0057 µM (active). For the same compound, the Potency result in [15], in experiment [6], in experiment [16], in experiment [13] and in experiment [14] was “inactive” throughout. Also, the compound was called inactive in experiment [7].

Values taken from PubChem BioAssay (Tox21).
